# Columns and labels:
# Assay in all cases: yeast three-hybrid, YBZ-1, SC-Leu-His + 0.5 mM 3-AT, 4 days
# Settings in all cases: tags: N-Gal4 AD-HA kept; label: inside an RPR1-promoter hybrid RNA with tandem MS2 sites; ssRNA
# [1] = biological target: PUM1 PUF domain R3-YPR (Homo sapiens, UniProt Q14671 828-1176, C935Y;R936P;Q939R)
# Summary of the method: (§1)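 Pumilio-1 PUF domain libraries, randomized at the three base-contacting residues of each repeat, were co-expressed with matching RNA elements from a centromeric plasmid in strain YBZ-1, which carries a LexA–MS2 coat fusion and a HIS3 reporter. Transformants grew for four days on SC-Leu (input) or on SC-Leu-His + 0.5 mM 3-AT (selection), and the repeat regions were PCR-amplified and Illumina-sequenced. The interaction score is the log change in variant frequency from input to selection. That logarithm is base 2, with a pseudocount of 1 where a variant was absent.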
# [2] = biological target: PUM1 PUF domain R3-WFG (Homo sapiens, UniProt Q14671 828-1176, C935W;R936F;Q939G)
# Summary of the method: as §1
# [3] = biological target: PUM1 PUF domain R3-EWT (Homo sapiens, UniProt Q14671 828-1176, C935E;R936W;Q939T)
# Chain of PUM1 PUF domain R3-EWT (Q14671 828-1176 C935E/R936W/Q939T): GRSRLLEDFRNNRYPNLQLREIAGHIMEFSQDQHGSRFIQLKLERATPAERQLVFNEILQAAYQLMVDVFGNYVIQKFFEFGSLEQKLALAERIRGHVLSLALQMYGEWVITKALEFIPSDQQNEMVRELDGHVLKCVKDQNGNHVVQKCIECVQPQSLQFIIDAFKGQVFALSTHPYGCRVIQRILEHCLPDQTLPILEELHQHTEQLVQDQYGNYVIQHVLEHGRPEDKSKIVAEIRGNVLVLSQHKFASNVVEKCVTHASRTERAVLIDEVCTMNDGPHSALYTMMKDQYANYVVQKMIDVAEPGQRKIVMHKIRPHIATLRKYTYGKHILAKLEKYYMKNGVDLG
# Summary of the method: as §1
# [4] = biological target: PUM1 PUF domain R7-QGR (Homo sapiens, UniProt Q14671 828-1176, S1079Q;N1080G;E1083R)
# Chain of PUM1 PUF domain R7-QGR (Q14671 828-1176 S1079Q/N1080G/E1083R): as the sequence (Q14671 828-1176 C935E/R936W/Q939T) above, with E108C, W109R, T112Q, S252Q, N253G, E256R counted along it
# Summary of the method: as §1
# [5] = biological target: PUM1 PUF domain R4-ARV (Homo sapiens, UniProt Q14671 828-1176, N971A;H972R;Q975V)
# Chain of PUM1 PUF domain R4-ARV (Q14671 828-1176 N971A/H972R/Q975V): as the sequence (Q14671 828-1176 C935E/R936W/Q939T) above, with E108C, W109R, T112Q, N144A, H145R, Q148V counted along it
# Summary of the method: as §1
# [6] = biological target: PUM1 PUF domain R3-PHE (Homo sapiens, UniProt Q14671 828-1176, C935P;R936H;Q939E)
# Chain of PUM1 PUF domain R3-PHE (Q14671 828-1176 C935P/R936H/Q939E): as the sequence (Q14671 828-1176 C935E/R936W/Q939T) above, with E108P, W109H, T112E counted along it
# Summary of the method: as §1
# [7] = biological target: PUM1 PUF domain R5-GQK (Homo sapiens, UniProt Q14671 828-1176, C1007G;R1008Q;Q1011K)
# Chain of PUM1 PUF domain R5-GQK (Q14671 828-1176 C1007G/R1008Q/Q1011K): as the sequence (Q14671 828-1176 C935E/R936W/Q939T) above, with E108C, W109R, T112Q, C180G, R181Q, Q184K counted along it
# Summary of the method: as §1
# [8] = biological target: PUM1 PUF domain R5-ELW (Homo sapiens, UniProt Q14671 828-1176, C1007E;R1008L;Q1011W)
# Chain of PUM1 PUF domain R5-ELW (Q14671 828-1176 C1007E/R1008L/Q1011W): as the sequence (Q14671 828-1176 C935E/R936W/Q939T) above, with E108C, W109R, T112Q, C180E, R181L, Q184W counted along it
# Summary of the method: as §1
# [9] = biological target: T1, PUM1 PUF domain R6-KWL (Homo sapiens, UniProt Q14671 828-1176, N1043K;Y1044W;Q1047L)
# T1 sequence: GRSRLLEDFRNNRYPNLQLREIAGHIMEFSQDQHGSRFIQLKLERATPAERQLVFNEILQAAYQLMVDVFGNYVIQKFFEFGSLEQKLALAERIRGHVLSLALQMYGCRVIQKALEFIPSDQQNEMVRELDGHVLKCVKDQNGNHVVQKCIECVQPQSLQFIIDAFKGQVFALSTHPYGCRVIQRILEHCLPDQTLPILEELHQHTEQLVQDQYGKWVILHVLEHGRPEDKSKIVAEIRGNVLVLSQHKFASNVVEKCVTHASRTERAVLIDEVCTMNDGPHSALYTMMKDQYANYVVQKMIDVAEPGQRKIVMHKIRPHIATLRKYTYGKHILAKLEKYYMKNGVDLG
# Summary of the method: as §1
# [10] = biological target: PUM1 PUF domain R7-DWE (Homo sapiens, UniProt Q14671 828-1176, S1079D;N1080W)
# Summary of the method: as §1
# [11] = biological target: PUM1 PUF domain R5-KQS (Homo sapiens, UniProt Q14671 828-1176, C1007K;R1008Q;Q1011S)
# Summary of the method: as §1
# [12] = biological target: PUM1 PUF domain R8-VYR (Homo sapiens, UniProt Q14671 828-1176, N1122V;Q1126R)
# Summary of the method: as §1
# [13] = biological target: PUM1 PUF domain R3-AFP (Homo sapiens, UniProt Q14671 828-1176, C935A;R936F;Q939P)
# Summary of the method: as §1
# [14] = biological target: PUM1 PUF domain R1-RNR (Homo sapiens, UniProt Q14671 828-1176, S863R;R864N;Q867R)
# Chain of PUM1 PUF domain R1-RNR (Q14671 828-1176 S863R/R864N/Q867R): as the sequence (Q14671 828-1176 C935E/R936W/Q939T) above, with S36R, R37N, Q40R, E108C, W109R, T112Q counted along it
# Summary of the method: as §1
# [15] = biological target: PUM1 PUF domain R5-NLS (Homo sapiens, UniProt Q14671 828-1176, C1007N;R1008L;Q1011S)
# Chain of PUM1 PUF domain R5-NLS (Q14671 828-1176 C1007N/R1008L/Q1011S): as the sequence (Q14671 828-1176 C935E/R936W/Q939T) above, with E108C, W109R, T112Q, C180N, R181L, Q184S counted along it
# Summary of the method: as §1
# [16] = biological target: PUM1 PUF domain R5-KAR (Homo sapiens, UniProt Q14671 828-1176, C1007K;R1008A;Q1011R)
# Summary of the method: as §1
# [17] = biological target: PUM1 PUF domain R5-EWF (Homo sapiens, UniProt Q14671 828-1176, C1007E;R1008W;Q1011F)
# Summary of the method: as §1
# [18] = biological target: PUM1 PUF domain R5-NPE (Homo sapiens, UniProt Q14671 828-1176, C1007N;R1008P;Q1011E)
# Chain of PUM1 PUF domain R5-NPE (Q14671 828-1176 C1007N/R1008P/Q1011E): as the sequence (Q14671 828-1176 C935E/R936W/Q939T) above, with E108C, W109R, T112Q, C180N, R181P, Q184E counted along it
# Summary of the method: as §1
# [19] = biological target: PUM1 PUF domain R5-DQE (Homo sapiens, UniProt Q14671 828-1176, C1007D;R1008Q;Q1011E)
# Summary of the method: as §1
# [20] = biological target: PUM1 PUF domain R8-HFM (Homo sapiens, UniProt Q14671 828-1176, N1122H;Y1123F;Q1126M)
# Summary of the method: as §1
# Chain of PUM1 PUF domain R3-YPR (Q14671 828-1176 C935Y/R936P/Q939R): as the sequence (Q14671 828-1176 C935E/R936W/Q939T) above, with E108Y, W109P, T112R counted along it
sequence,measurement,setting,value
GGCUAGAACUAGUGGAUCCCCCGGCGCCCGGCGGCUCGAGCCCGGGUAAGUGUAAUUAGUCUGCAUGCCGCCGGGCGCCAUGCCUGCAGGUCGACUCUAGAAAACAUG,binding signal,[1],0.67 log2 enrichment (interaction score)
same,binding signal,[2],2.57 log2 enrichment (interaction score)
GGCUAGAACUAGUGGAUCCCCCGGCGCCCGGCGGCUCGAGCCCGGGUAAGUGUAAGUAGUCUGCAUGCCGCCGGGCGCCAUGCCUGCAGGUCGACUCUAGAAAACAUG,binding signal,[1],3.45 log2 enrichment (interaction score)
same,binding signal,[3],4.76 log2 enrichment (interaction score)
same,binding signal,[2],2.77 log2 enrichment (interaction score)
GGCUAGAACUAGUGGAUCCCCCGGCGCCCGGCGGCUCGAGCCCGGGUAAGUUUAAAUAGUCUGCAUGCCGCCGGGCGCCAUGCCUGCAGGUCGACUCUAGAAAACAUG,binding signal,[4],2.75 log2 enrichment (interaction score)
GGCUAGAACUAGUGGAUCCCCCGGCGCCCGGCGGCUCGAGCCCGGGUAAGUGUAAAUAGUCUGCAUGCCGCCGGGCGCCAUGCCUGCAGGUCGACUCUAGAAAACAUG,binding signal,[3],4.31 log2 enrichment (interaction score)
same,binding signal,[5],4.56 log2 enrichment (interaction score)
same,binding signal,[6],4.47 log2 enrichment (interaction score)
same,binding signal,[7],2.37 log2 enrichment (interaction score)
same,binding signal,[8],2.28 log2 enrichment (interaction score)
same,binding signal,[9],5.66 log2 enrichment (interaction score)
same,binding signal,[10],2.44 log2 enrichment (interaction score)
same,binding signal,[11],0.39 log2 enrichment (interaction score)
same,binding signal,[12],4.52 log2 enrichment (interaction score)
same,binding signal,[13],5.95 log2 enrichment (interaction score)
GGCUAGAACUAGUGGAUCCCCCGGCGCCCGGCGGCUCGAGCCCGGGUAAGUGUAAAUCGUCUGCAUGCCGCCGGGCGCCAUGCCUGCAGGUCGACUCUAGAAAACAUG,binding signal,[14],4.17 log2 enrichment (interaction score)
GGCUAGAACUAGUGGAUCCCCCGGCGCCCGGCGGCUCGAGCCCGGGUAAGUGUAAAUUGUCUGCAUGCCGCCGGGCGCCAUGCCUGCAGGUCGACUCUAGAAAACAUG,binding signal,[14],4.23 log2 enrichment (interaction score)
GGCUAGAACUAGUGGAUCCCCCGGCGCCCGGCGGCUCGAGCCCGGGUAAGUGUUAAUAGUCUGCAUGCCGCCGGGCGCCAUGCCUGCAGGUCGACUCUAGAAAACAUG,binding signal,[15],6.48 log2 enrichment (interaction score)
same,binding signal,[16],2.72 log2 enrichment (interaction score)
same,binding signal,[17],3.15 log2 enrichment (interaction score)
GGCUAGAACUAGUGGAUCCCCCGGCGCCCGGCGGCUCGAGCCCGGGUAAGUGUGAAUAGUCUGCAUGCCGCCGGGCGCCAUGCCUGCAGGUCGACUCUAGAAAACAUG,binding signal,[18],4.36 log2 enrichment (interaction score)
same,binding signal,[19],3.83 log2 enrichment (interaction score)
GGCUAGAACUAGUGGAUCCCCCGGCGCCCGGCGGCUCGAGCCCGGGUAAGUGUACAUAGUCUGCAUGCCGCCGGGCGCCAUGCCUGCAGGUCGACUCUAGAAAACAUG,binding signal,[5],0.8 log2 enrichment (interaction score)
GGCUAGAACUAGUGGAUCCCCCGGCGCCCGGCGGCUCGAGCCCGGGUAAGUGUCAAUAGUCUGCAUGCCGCCGGGCGCCAUGCCUGCAGGUCGACUCUAGAAAACAUG,binding signal,[7],2.24 log2 enrichment (interaction score)
same,binding signal,[16],4.29 log2 enrichment (interaction score)
same,binding signal,[11],3.98 log2 enrichment (interaction score)
GGCUAGAACUAGUGGAUCCCCCGGCGCCCGGCGGCUCGAGCCCGGGUAAGCGUAAAUAGUCUGCAUGCCGCCGGGCGCCAUGCCUGCAGGUCGACUCUAGAAAACAUG,binding signal,[12],5.17 log2 enrichment (interaction score)
same,binding signal,[20],2.95 log2 enrichment (interaction score)

# Source: publication PMC8384837, “Expanding the binding specificity for RNA recognition by a PUF domain”
